± gives the standard deviation of the averaged measurements. About 5,400 targets were measured; listed, in parts, are those with the largest changes and a random draw of the rest.
Compound: Nc1nc2c(ncn2[C@@H]2O[C@H](COP(=O)(O)OP(=O)(O)OP(=O)(O)O)[C@@H](O)[C@H]2O)c(=O)[nH]1 [guanosine triphosphate]
Test: NP40-soluble protein abundance relative to vehicle (solubility fold change) (ratio); higher = more soluble protein in presence of GTP
Method in brief: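 Across three independent experiments, values are fold changes against the detergent-processed vehicle for each replicate, based on vsn-normalised intensities. The samples were Jurkat crude lysate treated with eight concentrations (0.1 to 10 mM) for 10 min at room temperature and then 3 min at 37 °C. Lysate was solubilised with 0.8% NP40 and benzonase, ultracentrifuged, and the supernatant analysed by TMT-labelled LC-MS/MS.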

UniProt Q03154, sequence (Q03154 whole entry, looked up, other chains not shown): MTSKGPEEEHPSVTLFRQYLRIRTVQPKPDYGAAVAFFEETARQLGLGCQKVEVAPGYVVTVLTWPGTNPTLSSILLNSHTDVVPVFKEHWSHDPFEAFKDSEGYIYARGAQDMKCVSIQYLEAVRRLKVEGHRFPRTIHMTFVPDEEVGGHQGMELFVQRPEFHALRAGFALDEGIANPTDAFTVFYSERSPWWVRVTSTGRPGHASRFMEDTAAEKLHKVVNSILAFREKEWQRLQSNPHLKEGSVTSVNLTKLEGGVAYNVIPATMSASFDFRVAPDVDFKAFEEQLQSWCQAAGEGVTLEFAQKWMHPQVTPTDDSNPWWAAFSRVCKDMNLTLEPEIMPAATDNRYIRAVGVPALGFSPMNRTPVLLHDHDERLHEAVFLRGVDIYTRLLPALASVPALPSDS
UniProt Q9Y4I1, sequence (Q9Y4I1 whole entry, one chain of several): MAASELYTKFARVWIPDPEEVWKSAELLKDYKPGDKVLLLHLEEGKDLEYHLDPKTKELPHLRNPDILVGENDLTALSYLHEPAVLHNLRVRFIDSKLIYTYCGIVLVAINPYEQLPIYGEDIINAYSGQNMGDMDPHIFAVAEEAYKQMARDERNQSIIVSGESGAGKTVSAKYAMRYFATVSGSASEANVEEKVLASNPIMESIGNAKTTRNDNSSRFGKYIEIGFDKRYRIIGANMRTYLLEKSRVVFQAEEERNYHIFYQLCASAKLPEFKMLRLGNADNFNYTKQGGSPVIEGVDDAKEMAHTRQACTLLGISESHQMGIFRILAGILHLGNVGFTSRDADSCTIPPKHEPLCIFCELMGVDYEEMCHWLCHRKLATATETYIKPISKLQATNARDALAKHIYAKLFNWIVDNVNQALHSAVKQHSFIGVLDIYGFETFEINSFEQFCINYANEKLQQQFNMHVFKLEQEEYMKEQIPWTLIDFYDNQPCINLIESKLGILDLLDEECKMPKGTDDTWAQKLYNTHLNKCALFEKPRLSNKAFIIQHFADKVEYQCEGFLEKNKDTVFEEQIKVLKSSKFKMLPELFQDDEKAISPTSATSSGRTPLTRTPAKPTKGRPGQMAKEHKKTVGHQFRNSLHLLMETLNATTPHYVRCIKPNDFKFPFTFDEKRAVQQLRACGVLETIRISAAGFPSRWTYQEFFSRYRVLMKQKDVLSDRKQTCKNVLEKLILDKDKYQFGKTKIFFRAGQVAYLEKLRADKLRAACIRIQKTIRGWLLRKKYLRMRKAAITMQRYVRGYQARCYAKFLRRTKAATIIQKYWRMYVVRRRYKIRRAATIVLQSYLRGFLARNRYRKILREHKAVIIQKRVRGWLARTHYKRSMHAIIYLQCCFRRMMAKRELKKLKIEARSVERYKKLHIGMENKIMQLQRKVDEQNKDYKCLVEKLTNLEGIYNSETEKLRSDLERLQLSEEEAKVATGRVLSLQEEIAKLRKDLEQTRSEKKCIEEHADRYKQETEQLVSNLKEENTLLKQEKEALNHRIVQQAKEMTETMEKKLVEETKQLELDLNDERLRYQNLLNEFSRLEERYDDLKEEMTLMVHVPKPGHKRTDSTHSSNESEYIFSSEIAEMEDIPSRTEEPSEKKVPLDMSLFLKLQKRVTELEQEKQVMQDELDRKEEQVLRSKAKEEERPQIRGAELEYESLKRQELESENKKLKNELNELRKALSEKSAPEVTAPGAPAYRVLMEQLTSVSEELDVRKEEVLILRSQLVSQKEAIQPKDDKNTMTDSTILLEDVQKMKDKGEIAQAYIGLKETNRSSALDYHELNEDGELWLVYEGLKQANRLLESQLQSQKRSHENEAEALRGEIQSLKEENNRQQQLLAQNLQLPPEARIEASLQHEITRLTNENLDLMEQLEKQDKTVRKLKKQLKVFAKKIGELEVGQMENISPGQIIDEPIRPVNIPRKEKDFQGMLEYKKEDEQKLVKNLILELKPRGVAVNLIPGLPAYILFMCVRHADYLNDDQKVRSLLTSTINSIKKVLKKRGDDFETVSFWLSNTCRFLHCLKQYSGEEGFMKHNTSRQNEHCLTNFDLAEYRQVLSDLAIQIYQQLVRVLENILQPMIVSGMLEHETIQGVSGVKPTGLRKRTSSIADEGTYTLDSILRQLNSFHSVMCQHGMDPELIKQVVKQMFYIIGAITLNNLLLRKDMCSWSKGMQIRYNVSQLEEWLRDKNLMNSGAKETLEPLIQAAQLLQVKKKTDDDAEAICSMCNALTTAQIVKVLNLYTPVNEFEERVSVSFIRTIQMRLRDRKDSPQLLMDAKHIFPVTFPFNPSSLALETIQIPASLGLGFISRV
UniProt P23528, sequence (P23528 whole entry, one chain of several): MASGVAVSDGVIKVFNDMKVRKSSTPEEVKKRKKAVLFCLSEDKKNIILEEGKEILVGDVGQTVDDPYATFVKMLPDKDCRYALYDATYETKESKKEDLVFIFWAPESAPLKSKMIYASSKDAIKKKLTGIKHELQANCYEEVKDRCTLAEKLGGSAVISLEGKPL
UniProt A5PLN9, sequence (A5PLN9 whole entry): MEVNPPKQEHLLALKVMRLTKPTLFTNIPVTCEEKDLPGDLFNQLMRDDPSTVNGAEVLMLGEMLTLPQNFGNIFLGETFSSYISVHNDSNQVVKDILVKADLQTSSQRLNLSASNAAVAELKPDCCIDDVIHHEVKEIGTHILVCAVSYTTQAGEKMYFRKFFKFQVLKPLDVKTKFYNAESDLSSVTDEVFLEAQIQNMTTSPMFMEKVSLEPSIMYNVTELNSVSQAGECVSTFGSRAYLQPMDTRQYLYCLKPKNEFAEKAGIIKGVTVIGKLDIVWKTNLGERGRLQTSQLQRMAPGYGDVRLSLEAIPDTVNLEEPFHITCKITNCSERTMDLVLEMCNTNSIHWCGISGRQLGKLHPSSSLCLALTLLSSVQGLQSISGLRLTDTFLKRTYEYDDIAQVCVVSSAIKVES
UniProt Q8NEY8, sequence (Q8NEY8 whole entry, one chain of several): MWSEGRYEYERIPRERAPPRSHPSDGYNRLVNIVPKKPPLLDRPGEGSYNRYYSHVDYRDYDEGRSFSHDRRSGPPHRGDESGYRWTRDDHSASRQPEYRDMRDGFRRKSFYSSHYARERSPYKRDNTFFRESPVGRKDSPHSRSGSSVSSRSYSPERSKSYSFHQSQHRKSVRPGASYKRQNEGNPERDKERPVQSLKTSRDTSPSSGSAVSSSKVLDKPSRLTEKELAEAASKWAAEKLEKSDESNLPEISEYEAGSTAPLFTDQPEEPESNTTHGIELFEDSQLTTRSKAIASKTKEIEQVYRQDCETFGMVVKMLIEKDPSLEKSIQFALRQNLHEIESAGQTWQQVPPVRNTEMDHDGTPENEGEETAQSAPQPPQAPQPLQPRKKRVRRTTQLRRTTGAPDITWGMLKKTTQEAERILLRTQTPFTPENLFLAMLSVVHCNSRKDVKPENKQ
UniProt Q9Y3B2, sequence (Q9Y3B2 whole entry, one chain of several): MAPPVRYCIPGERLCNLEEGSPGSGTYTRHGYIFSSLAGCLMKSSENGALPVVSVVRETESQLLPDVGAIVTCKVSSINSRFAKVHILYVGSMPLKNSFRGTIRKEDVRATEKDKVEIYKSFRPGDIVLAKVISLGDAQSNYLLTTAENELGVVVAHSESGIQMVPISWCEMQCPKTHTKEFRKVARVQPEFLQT
UniProt Q9NYL4, sequence (Q9NYL4 whole entry, one chain of several): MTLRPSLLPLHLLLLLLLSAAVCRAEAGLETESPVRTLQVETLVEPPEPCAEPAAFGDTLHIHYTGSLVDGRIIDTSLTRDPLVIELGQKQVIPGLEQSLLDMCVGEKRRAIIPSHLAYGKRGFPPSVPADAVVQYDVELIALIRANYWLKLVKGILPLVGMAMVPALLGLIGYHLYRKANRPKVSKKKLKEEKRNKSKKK
UniProt P48444, sequence (P48444 whole entry, one chain of several): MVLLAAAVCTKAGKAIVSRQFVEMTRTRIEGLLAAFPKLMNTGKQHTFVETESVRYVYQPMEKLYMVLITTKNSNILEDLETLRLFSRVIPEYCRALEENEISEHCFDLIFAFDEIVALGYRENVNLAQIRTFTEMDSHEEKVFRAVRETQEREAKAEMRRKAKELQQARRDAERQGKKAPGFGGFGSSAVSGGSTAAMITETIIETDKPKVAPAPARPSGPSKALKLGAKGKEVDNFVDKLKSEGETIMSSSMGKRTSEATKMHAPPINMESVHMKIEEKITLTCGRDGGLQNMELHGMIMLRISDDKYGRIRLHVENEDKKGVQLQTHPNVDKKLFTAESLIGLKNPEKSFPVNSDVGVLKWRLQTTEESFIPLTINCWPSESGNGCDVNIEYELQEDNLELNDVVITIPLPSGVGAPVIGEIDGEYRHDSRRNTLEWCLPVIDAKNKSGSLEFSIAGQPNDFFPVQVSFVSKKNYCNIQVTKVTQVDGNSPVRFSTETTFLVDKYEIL
UniProt O94952, sequence (O94952 whole entry, one chain of several): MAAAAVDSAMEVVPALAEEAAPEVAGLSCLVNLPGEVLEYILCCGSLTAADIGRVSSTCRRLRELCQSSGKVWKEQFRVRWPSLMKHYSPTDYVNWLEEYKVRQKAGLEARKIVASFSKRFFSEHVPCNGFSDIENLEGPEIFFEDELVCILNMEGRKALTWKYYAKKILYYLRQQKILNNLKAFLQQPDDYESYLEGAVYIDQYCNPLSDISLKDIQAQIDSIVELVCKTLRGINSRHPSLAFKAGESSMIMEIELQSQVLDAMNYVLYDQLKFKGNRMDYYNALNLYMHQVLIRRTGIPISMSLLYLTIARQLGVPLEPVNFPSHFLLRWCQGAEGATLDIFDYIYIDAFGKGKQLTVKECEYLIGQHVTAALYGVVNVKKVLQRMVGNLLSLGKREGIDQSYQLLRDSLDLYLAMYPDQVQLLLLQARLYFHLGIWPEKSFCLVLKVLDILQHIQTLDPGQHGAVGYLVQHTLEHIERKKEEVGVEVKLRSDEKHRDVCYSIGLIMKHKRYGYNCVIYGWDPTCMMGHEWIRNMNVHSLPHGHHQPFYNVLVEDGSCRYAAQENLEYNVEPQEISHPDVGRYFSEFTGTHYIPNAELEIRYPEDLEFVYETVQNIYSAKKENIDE

Target	NP40-soluble protein abundance (concentration: 0.1mM)	NP40-soluble protein abundance (concentration: 0.5mM)	NP40-soluble protein abundance (concentration: 1mM)	NP40-soluble protein abundance (concentration: 2mM)	NP40-soluble protein abundance (concentration: 4mM)	NP40-soluble protein abundance (concentration: 6mM)	NP40-soluble protein abundance (concentration: 8mM)	NP40-soluble protein abundance (concentration: 10mM)
F8W0Q9|Q8NEY8-2|Q8NEY8-8|Q8NEY8-9|Q8NEY8-3|Q8NEY8 (UniProt Q8NEY8)	1.01 ± 0.022	1.08 ± 0.019	1.19 ± 0.058	1.28 ± 0.096	1.41 ± 0.18	1.45 ± 0.2	1.63 ± 0.22	1.77 ± 0.42
C9IY68|C9J384|Q9BQ75|Q9BQ75-2 (UniProt Q9BQ75)	0.945 ± 0.058	1.03 ± 0.083	1.06 ± 0.071	1.1 ± 0.058	1.17 ± 0.069	1.22 ± 0.094	1.23 ± 0.12	1.31 ± 0.04
A0A087X1E4|P53365|P53365-3 (UniProt P53365)	0.956 ± 0.05	0.853 ± 0.057	0.972 ± 0.052	0.963 ± 0.08	0.913 ± 0.088	0.906 ± 0.1	0.861 ± 0.14	0.889 ± 0.068
F5GY05 (UniProt Q96EK7)	1.06 ± 0.034	1 ± 0.11	1.01 ± 0.036	1.06 ± 0.083	1 ± 0.047	0.99 ± 0.042	1.05 ± 0.083	1.05 ± 0.13
UniProt A5PLN9|A5PLN9-2|A5PLN9-4|A5PLN9-5	1.02 ± 0.078	1.04 ± 0.052	0.99 ± 0.041	0.954 ± 0.05	0.969 ± 0.073	0.951 ± 0.041	0.965 ± 0.014	0.904 ± 0.014
C9JMV9|Q03154|Q03154-4 (UniProt Q03154+C9JMV9)	1.03 ± 0.012	1.03 ± 0.011	0.97 ± 0.078	0.924 ± 0.036	0.954 ± 0.019	0.933 ± 0.031	0.94 ± 0.05	0.956 ± 0.12
F8VU90|Q9NYL4|Q9NYL4-2 (UniProt Q9NYL4)	0.972 ± 0.06	0.968 ± 0.052	1.04 ± 0.018	1.03 ± 0.065	1.05 ± 0.033	0.996 ± 0.078	0.922 ± 0.041	0.995 ± 0.065
A0A087WWH3|Q9NZM4|Q9NZM4-2 (UniProt Q9NZM4)	1.06 ± 0.018	0.989 ± 0.1	1.16 ± 0.19	1.22 ± 0.1	1.22 ± 0.15	1.13 ± 0.33	1.2 ± 0.44	1.33 ± 0.38
A6NJD9|A8MVT4|A8MYK1|Q16540 (UniProt Q16540)	1.06 ± 0.1	1.11 ± 0.23	1.28 ± 0.22	1.29 ± 0.31	1.36 ± 0.41	1.14 ± 0.35	1.19 ± 0.32	1.2 ± 0.37
B0YIW6|P48444 (UniProt P48444)	1.06 ± 0.053	1.08 ± 0.078	1.02 ± 0.066	1.01 ± 0.11	1.02 ± 0.1	1.01 ± 0.083	0.975 ± 0.059	0.933 ± 0.067
B4E1Q4|O14730|O14730-2 (UniProt O14730)	0.965 ± 0.1	1.03 ± 0.063	0.949 ± 0.081	0.921 ± 0.073	0.806 ± 0.037	0.77 ± 0.041	0.747 ± 0.08	0.704 ± 0.041
C9J5X1|P08069 (UniProt P08069)	1.04 ± 0.13	1.04 ± 0.13	1.15 ± 0.11	0.987 ± 0.07	1 ± 0.086	1.05 ± 0.1	1.07 ± 0.14	1.04 ± 0.2
F5H269|Q9Y485 (UniProt Q9Y485)	0.991 ± 0.013	1.11 ± 0.081	1.05 ± 0.096	1.01 ± 0.087	1.04 ± 0.09	1.06 ± 0.088	1.12 ± 0.15	1.11 ± 0.11
G3V394|Q9Y4I1-3 (UniProt Q9Y4I1)	1.28 ± 0.16	2.15 ± 0.36	2.39 ± 0.25	2.51 ± 0.3	2.65 ± 0.31	2.59 ± 0.39	2.5 ± 0.4	2.51 ± 0.36
E9PP50|P23528 (UniProt P23528)	0.893 ± 0.054	0.906 ± 0.066	0.894 ± 0.066	0.823 ± 0.076	0.819 ± 0.068	0.839 ± 0.078	0.84 ± 0.066	0.821 ± 0.081
D6RAN8|H7C5U8|Q9P0M9 (UniProt Q9P0M9)	1.09 ± 0.38	1.2 ± 0.5	1.53 ± 0.78	1.81 ± 0.82	1.91 ± 0.83	1.72 ± 0.79	1.64 ± 0.79	1.58 ± 0.84
H0Y362|Q8NEW0 (UniProt Q8NEW0)	1.21 ± 0.043	1.14 ± 0.018	1.14 ± 0.026	1.13 ± 0.1	1.05 ± 0.062	1.05 ± 0.11	1.04 ± 0.055	0.959 ± 0.013
B1AMS2|Q14141|Q14141-2|Q14141-4 (UniProt Q14141)	1.03 ± 0.053	0.998 ± 0.011	0.968 ± 0.062	0.9155 ± 0.0055	0.941 ± 0.054	0.921 ± 0.016	0.941 ± 0.1	0.857 ± 0.013
H0YIE9|O94952|O94952-1|Q4G104 (UniProt O94952)	1.19 ± 0.045	1.03 ± 0.091	1.05 ± 0.013	1.04 ± 0.12	1.12 ± 0.014	0.978 ± 0.078	1.08 ± 0.035	0.921 ± 0.089
B1AMU7|Q9Y3B2 (UniProt Q9Y3B2)	1.02 ± 0.037	1.07 ± 0.04	1.01 ± 0.056	1.1 ± 0.11	1.18 ± 0.11	1.22 ± 0.12	1.17 ± 0.062	1.18 ± 0.068
B9ZVT1|Q8IXT5 (UniProt Q8IXT5)	1.02 ± 0.081	1.13 ± 0.19	1.21 ± 0.078	1.28 ± 0.25	1.29 ± 0.29	1.3 ± 0.32	1.45 ± 0.47	1.48 ± 0.39
A0A0C4DFU2|P04179|P04179-4 (UniProt P04179)	0.85 ± 0.056	0.843 ± 0.071	0.851 ± 0.071	0.839 ± 0.043	0.814 ± 0.045	0.823 ± 0.052	0.734 ± 0.073	0.776 ± 0.07
A0A087WT99|Q9H0W9|Q9H0W9-2|E9PPB5|E9PQS1 (UniProt Q9H0W9)	0.993 ± 0.094	0.942 ± 0.069	0.925 ± 0.048	0.899 ± 0.068	0.872 ± 0.058	0.897 ± 0.087	0.901 ± 0.11	0.848 ± 0.053
E9PDF6|O43795|O43795-2 (UniProt O43795)	1.44 ± 0.25	2.35 ± 0.38	2.32 ± 0.37	2.41 ± 0.43	2.4 ± 0.41	2.37 ± 0.38	2.33 ± 0.3	2.21 ± 0.26
